Compound activity from PubChem BioAssay.
Only a sample is shown.
aSyn UTR act: Activators via SNCA 5'UTR binding, MLPCN. activity score, % (tested at 7.5 µM), hits read low. 300,000 tested, 7.1% active. AID 1814. alpha-synuclein 5'UTR reporter, activators screen; in the data active means activity score below about -60%
Active calls of the source: *.

SMILES	aSyn UTR act
CCN1CCN(c2cc3c(nn2)Oc2ccccc2N3C)CC1	-128*
c1ccc(CSCc2nc3ccccc3[nH]2)cc1	-91*
Cc1ccc(N=Nc2ccc3ccccc3c2O)cc1	61
CCS(=O)(=O)N1Cc2ccccc2CC1C(=O)Nc1ccc(F)c(F)c1 (configuration not stated)	-88*
COC(=O)c1ccc(NC(=O)C2CC3CCC2C3)cc1 (configuration not stated)	-194*
CCc1ccc(NC(=O)Nc2cccc(OC)c2)cc1	-199*
O=C(Nc1ccc2c(c1)OCO2)c1ccc(Cl)nc1	-90*
CCSc1nsc(NC(=O)Nc2cccc(OC)c2)n1	-140*
O=C(NCCc1c[nH]c2ccccc12)c1ccccc1	-107*
COc1cc(/C=N/n2cnnc2)ccc1OCc1ccc(C)cc1	-100*
COC(=O)c1ccccc1NC(=O)COC(=O)c1ccccc1N=Nc1ccc(N(C)C)cc1	-80*
COc1cccc(NS(=O)(=O)NC(=O)c2cn(C)c3ccccc23)c1	-69*
COc1ccc(-c2nnc(SCC(C)C)o2)cc1	-102*
CC1(C)Cc2c(sc(NC(=O)Nc3ccccc3)c2C(N)=O)CO1	-158*
O=C(Nc1ccc2oc(-c3cccc4ccccc34)nc2c1)c1ncn[nH]1	-184*
c1ccc(-c2nnc(-c3ccccn3)nn2)nc1	-122*
Cc1ccccc1-c1nnc(-c2ccccc2C)o1	-145*
CC1CCN(c2ccc3c(c2)S(=O)(=O)c2ccccc2C3=O)CC1	-140*
CC(C)(C)c1ccc(C(=O)Nc2ccc(F)cc2)s1	-140*
COc1ccc(NC(=O)c2sc3nc(C)cc(C)c3c2N)cc1	-172*
CC(O)CNc1ncnc2cc(-c3ccc(F)cc3)sc12 (configuration not stated)	-62*
Cc1ccc(NC(=O)CSc2ccccc2NC(=O)c2ccccc2)cc1Cl	-78*
Cc1ccc(-c2noc(-c3ccno3)n2)cc1	-126*
N#C/C(=C\c1cccnc1)c1nc2ccccc2[nH]1	-86*
CCC(=O)Nc1cccc(NC(=S)NC(=O)c2cccs2)c1	-161*
SMILES	aSyn UTR act
Cc1nonc1NC(=O)c1oc2ccc(F)cc2c1C	-73*
O=[N+]([O-])c1cc(S(=O)(=O)/N=C(/c2ccccc2)N2CCOCC2)ccc1Cl	-83*
CN(Cc1cnc2nc(N)nc(N)c2n1)c1ccc(C(=O)N[C@@H](CCC(=O)O)C(=O)O)cc1	78
NC(=O)c1ccccc1Nc1nc2nc3ccccc3c(=O)n2cc1Br	-83*
Cc1nn(-c2ccccc2)c(Cl)c1/C=N/Nc1nnc(C)c(=O)[nH]1	-62*
O=C(NCc1ccccc1Cl)c1ccc2ccccc2n1	-121*
Cn1c2c(c(=O)[nH]c1=O)C(c1ccc(O)cc1)C1=C(N2)c2ccccc2C1=O (configuration not stated)	-67*
O=C1CC(/C=C/c2ccncc2)=Nc2ccccc2N1	-65*
C=CCN1C=CC(=C/C=C(/C#N)C(=O)OCC)C=C1	-138*
CCCCN=C1NN=C(c2ccc(C)c(C)c2)CS1	-162*
CCCSc1nnc(Nc2ccccc2C)s1	-96*
CC(=O)Nc1cc(C)c2nc(NC(C)=O)sc2c1	-90*
O=C(Nc1cccnc1)Nc1ccc(Br)cc1Cl	-68*
N/C(=N\OC(=O)c1cc(Cl)ccc1Cl)c1ccncc1	-229*
O=C(NC(=S)Nc1ccc(N2CCOCC2)cc1)c1cccs1	-126*
Cc1cnc(NC(=O)CC(C)c2ccccc2)s1 (configuration not stated)	-196*
Oc1ccc2ccccc2c1/C=N/Nc1nnc(-c2ncc[nH]2)c2ccccc12	102
CCOC(=O)c1ccc(N/C=C2/CCCC(C)C2=O)cc1 (configuration not stated)	-153*
COc1ccc(OC)c2sc(N(CCN(C)C)C(=O)/C=C/c3cccs3)nc12	54
O=C(CSc1nnc(-c2ccccc2)o1)Nc1ccccc1F	74
COc1cccc(NC(=S)Nc2ccc(Br)cc2Cl)c1	-93*
COc1ccc2nc(NC(=O)CSc3nnc(-c4ccoc4C)n3C)sc2c1	-134*
O=C(Nc1ccc(NC(=O)c2cc3ccccc3o2)cc1)c1ccc2c(c1)OCCO2	71
O=[N+]([O-])c1ccccc1/C=N/N1CCN(Cc2ccccc2)CC1	-101*
CC(=O)Nc1sc(N/N=C\c2ccc(O)cc2)nc1-c1cccs1	-100*
SMILES	aSyn UTR act
O=C(COc1ccccc1)Nc1ccc(Cl)cn1	-114*
N/C(=N\N=C\c1cccc([N+](=O)[O-])c1)c1nonc1N	-150*
CC(=O)c1cnc(Nc2cccc(Cl)c2Cl)s1	-92*
O=C(Nc1cccc(Cn2cccn2)c1)c1cc2c(s1)CCCC2	-139*
Cc1ccc(C(=O)c2cc3ccccc3o2)cc1	-170*
O=S(=O)(c1ccc(N2CCCC2)cc1)C(F)(F)F	-149*
CC1CCCCN1S(=O)(=O)c1ccc(C(=O)Nc2sccc2C(N)=O)cc1 (configuration not stated)	-106*
O=C(CCCOc1ccccc1)N1CCCCC1	71
